We go through six sequences from the supplement of paper PMC6555819.

Common to all, as to assay: PBM binding z-score (relative to random genomic background probes); higher = stronger binding; sequences stand for … in GC…GCGATTGACAGCGTAGAATGAAGG
Assay [1] relates to FXR:RXRa (NR concentration 270 nM, RXRa partner concentration 90 nM). An outline of the steps:
(§1)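 Binding z-scores take random background probes as their reference. They come from custom Agilent 4×180K protein-binding microarrays incubated 1 h with ligand-free nuclear receptor dimers, with antibodies against each partner (one per run) detecting binding. Scanned fluorescence was regression-normalized.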

Assay [2] has as its system LXRa:RXRa (NR concentration 270 nM, RXRa partner concentration 90 nM). In short, it runs like this:
as §1

Assay [3] concerns LXRa homodimer (NR concentration 270 nM). An outline of the steps: as §1
Assay [4] relates to LXRb:RXRa (NR concentration 270 nM, RXRa partner concentration 90 nM). An outline of the steps: as §1
Assay [5] concerns LXRb homodimer (NR concentration 270 nM). An outline of the steps:
as §1

The subject of assay [6] is PPARa:RXRa (NR concentration 270 nM, RXRa partner concentration 90 nM). In short, it runs like this: as §1
Assay [7] relates to PPARg:RXRa (NR concentration 180 nM, RXRa partner concentration 90 nM). An outline of the steps:
as §1

Assay [8] deals with PPARg:RXRa 270nM:90nM, anti-RXR (NR concentration 270 nM, RXRa partner concentration 90 nM). An outline of the steps: as §1
Assay [9] has as its system PPARg:RXRa 30nM:10nM, anti-RXR (NR concentration 30 nM, RXRa partner concentration 10 nM). An outline of the steps: as §1
Assay [10] deals with PPARg:RXRa 90nM:30nM, anti-RXR (NR concentration 90 nM, RXRa partner concentration 30 nM). An outline of the steps: as §1
Assay [11] concerns PPARg:RXRa DBDmut IVT, anti-RXR (DBD mutation: RXRa K156A/R161A, NR concentration 270 nM, RXRa partner concentration 90 nM). An outline of the steps: as §1
Assay [12] has as its system PPARg:RXRa IVT, anti-PPARg (NR concentration 270 nM, RXRa partner concentration 90 nM). In short, it runs like this: as §1
Assay [13] deals with PPARg DBDmut:RXRa IVT, anti-PPARg (DBD mutation: PPARg1 K132A/R137A, NR concentration 270 nM, RXRa partner concentration 90 nM). An outline of the steps: as §1
In assay [14] the test system is PPARg DBDmut IVT, anti-PPARg (DBD mutation: PPARg1 K132A/R137A, NR concentration 270 nM). An outline of the steps:
as §1

Assay [15] has as its system PPARg homodimer (NR concentration 180 nM). An outline of the steps:
as §1

Assay [16] concerns PXR:RXRa (NR concentration 270 nM, RXRa partner concentration 90 nM). An outline of the steps: as §1
Assay [17] relates to PXR homodimer (NR concentration 270 nM). An outline of the steps: as §1
The test system of assay [18] is RARa:RXR (NR concentration 270 nM, RXRa partner concentration 90 nM). An outline of the steps: as §1
Assay [19] concerns RARa homodimer (NR concentration 270 nM). An outline of the steps: as §1
Assay [20] concerns RARb:RXRa (NR concentration 270 nM, RXRa partner concentration 90 nM). In short, it runs like this: as §1

On to AGAATGTGGTTATTAAGATCAGGGAATTGCGGTC, for which the PBM binding z-score is 0.0647 in assay [1]; -0.0146 in assay [2]; 0.00993 in assay [3]; -0.0352 in assay [4]; 0.111 in assay [5]; -0.0476 in [6]. In addition, the PBM binding z-score in [7] was 0.144; in assay [8], 0.078; in assay [9], -0.037; in assay [10], 0.417; in [11], 0.321; in [12] it was 0.232. Also, the PBM binding z-score in assay [13] is 0.301; in assay [14], 1.09; in assay [15], 1.35; in assay [16], -0.0244; in assay [17], 0.763; in assay [18], 0.105. Further, the PBM binding z-score amounted to 1.37 in assay [19] and 0.11 in assay [20].
For the sequence CAAACTAAGTCAAAGGTCAAAGTCGAGCCAACCA, the PBM binding z-score was determined as 6.46 in assay [1]; 6.42 in assay [2]; 5.19 in assay [3]; 6.08 in [4]; 2.84 in assay [5]; 6.84 in [6]. The PBM binding z-score in [7] is 11.4; in assay [8] it was 10.3; in assay [9], 11.8; in assay [10], 12.2; in [11], 3.49; in assay [12], 6.79. Moreover, the PBM binding z-score in [13] worked out at 1.69; in assay [14], 2.86; in [15] it was 5.3; in assay [16], 6.14; in assay [17] it was 2.15; in [18] it was 7.85. Moreover, the PBM binding z-score in assay [19] is 3.31; in [20], 4.95.
For CAAACTAGGTCACGAAAGGACAAAGTCGAATGAC, the PBM binding z-score in assay [1] was found to be 5.05; in assay [2] it was 6.1; in [3] it was 1.25; in assay [4] it was 4.08; in assay [5], 0.368; in [6] it was 5.41. Also, the PBM binding z-score worked out at 9.21 in assay [7]; 7.34 in assay [8]; 5.83 in assay [9]; 7.48 in assay [10]; 8.65 in assay [11]; 9.28 in assay [12]. Besides, the PBM binding z-score in assay [13] is 5.83; in [14], 2.82; in [15], 2.7; in [16], 4.22; in assay [17] it was 0.691; in assay [18], 3.22. Further, the PBM binding z-score in assay [19] was found to be 1.93; in assay [20], 4.54.
On to AGAATGAGGTTACCAAAGATCAGGGATACGCTTG, for which the PBM binding z-score was found to be 1.93 in assay [1]; 5.68 in assay [2]; 0.0211 in assay [3]; 2.95 in assay [4]; 0.0562 in [5]; 3.28 in assay [6]. Moreover, the PBM binding z-score in assay [7] was 2.84; in assay [8], 2.6; in [9] it was 1.03; in assay [10] it was 1.77; in [11], 3.77; in assay [12] it was 3.44. In addition, the PBM binding z-score in assay [13] is 1.54; in assay [14], 0.614; in [15], 0.494; in assay [16], 1.38; in assay [17], -0.284; in assay [18], 2.04. The PBM binding z-score in assay [19] came to 0.01; in assay [20], 1.98.
For the sequence CCGACTGGGGCAAAGGTTACCATACTCAGTACGA, the PBM binding z-score in assay [1] is 1.57; in assay [2], 1.66; in [3], 0.0551; in assay [4] it was 2.1; in [5], -0.895; in assay [6] it was 5.49. Besides, the PBM binding z-score amounted to 11.2 in [7]; 9.84 in assay [8]; 8.71 in assay [9]; 11.5 in [10]; 4.37 in assay [11]; 6 in assay [12]. Moreover, the PBM binding z-score was 0.389 in assay [13]; -0.153 in [14]; 1.16 in assay [15]; 2.32 in assay [16]; -0.304 in assay [17]; 3.94 in assay [18]. Besides, the PBM binding z-score in assay [19] stood at 0.0257; in [20] it was 2.4.
For the sequence CACACTAGGTCACGAAAGGTCAAAGTCGAATGAC, the PBM binding z-score in assay [1] is 7.55; in assay [2], 8.25; in assay [3], 9.12; in assay [4], 7.76; in assay [5], 3.53; in assay [6], 6.67. The PBM binding z-score in [7] came to 9.73; in [8], 8.2; in [9] it was 6.53; in [10], 8.24; in [11], 7.74; in [12] it was 8.37. Moreover, the PBM binding z-score stood at 3.1 in assay [13]; 1.95 in assay [14]; 5.51 in [15]; 7.26 in assay [16]; 2.87 in [17]; 7.78 in assay [18]. The PBM binding z-score in assay [19] came to 2.46; in [20], 5.97.
